D1 ag = human D1 receptor agonism; P21728; HEK293 T-REx D1 cells, calcium flux, agonist mode; activation, % at 2 µM; 1% of 360,000 active
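Inducible HEK293 T-REx D1 cells, force-coupled to calcium signalling, were plated at 4000 cells/well with tetracycline and held overnight at 30 C. After no-wash calcium dye loading, compound-evoked calcium rise over 180 s flagged agonists.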
D1 antagonist = human D1 dopamine receptor antagonism; AID 504652; activity change, negative = inhibition, % at 10 µM; P21728; 3.2% of 360,000 active; HEK293 TREx D1 cells, calcium flux, dopamine EC80; active compounds read low; in the data active = activity change below about -30%
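Using tetracycline-induced force-coupled D1 Hek293 cells and a calcium dye, signals were followed for 180 s after compound, then for 180 s after EC80 dopamine, to detect inhibitors.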
TRHR ag = activates the human TRH receptor | P34981 | 0.18% of 360,000 active | TRHR cells, calcium flux fluo-8, FDSS agonist mode | activation, % at 2 µM
Target sequence (P34981 whole entry, looked up): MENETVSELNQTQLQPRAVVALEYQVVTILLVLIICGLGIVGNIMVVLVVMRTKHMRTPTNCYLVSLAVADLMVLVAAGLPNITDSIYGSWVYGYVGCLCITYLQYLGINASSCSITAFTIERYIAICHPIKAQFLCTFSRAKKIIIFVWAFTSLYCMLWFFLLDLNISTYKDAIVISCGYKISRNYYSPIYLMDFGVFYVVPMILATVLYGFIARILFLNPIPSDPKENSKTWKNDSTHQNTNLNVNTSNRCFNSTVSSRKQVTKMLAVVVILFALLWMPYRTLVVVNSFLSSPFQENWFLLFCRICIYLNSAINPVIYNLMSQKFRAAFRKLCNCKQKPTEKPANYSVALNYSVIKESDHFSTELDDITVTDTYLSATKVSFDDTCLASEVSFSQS
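In this calcium-flux screen, cells bearing human TRHR are dye-loaded with fluo-8, baselined for 10 cycles, then exposed to library compounds; positive kinetic calcium responses during the agonist phase mark hits, with TRH as control.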
TRHR PAM = TRH receptor (human) allosteric enhancement | TRHR cells, fluo-8 calcium fluorescence, EC20 TRH enhancement | P34981 | AID 493056 | 0.66% of 360,000 active | enhancement, % at 2 µM; in the data active = enhancement above about 30%
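Enhancer read-out: after compound pinning and an initial kinetic agonist-mode read, an EC20 of TRH (10 nM final) was injected and fluo-8 calcium signal (Ex 480/Em 530) followed at 1 s/cycle for 100 cycles in TRHR-expressing cells.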
D1 PAM = potentiators of human D1 dopamine receptor; P21728; HEK293 TREx D1 cells, calcium flux, dopamine EC20 potentiation; potentiation, % at 10 µM; 0.036% of 360,000 active; AID 504651; in the data active = potentiation above about 30%
Large screens that a line does not name were inactive. Sampled rows, rich in hits. Any-hit rate of the full collection: about 4.7%. Rule as the data show it, unless noted: active = activation above about 30%; inactive = the rest.

CC(=O)c1c(C)[nH]c(C(=O)Nc2cc(S(=O)(=O)N3CCCCC3)ccc2C)c1C	D1 antagonist -31.4
CSc1nc(NCCOC(C)=O)c(C#N)c(-c2ccc(C(C)(C)C)cc2)n1	none
COc1ccccc1CN(C)CC(=O)Nc1cccc2ccccc12	none
COc1ccc(-n2c(=O)c3ccc(C(=O)NCc4ccc(C)cc4)cc3n(Cc3cccc(Cl)c3)c2=O)cc1	none
CCC12CN3CC(CC)(CN(C1)C3c1ccc(OCc3ccccc3)cc1)C2=O (centres undefined)	none
COc1ccccc1CCNC(=O)Cc1c(C)c2c(cc(C)c3c(C)coc32)oc1=O	none
O=S(=O)(Nc1ccc(-c2ccc(N3CCCCCC3)nn2)cc1)c1ccc(C(F)(F)F)cc1	none
CC(C)Nc1nc(NC(C)(C)C)nc(Oc2ccc(=O)n(-c3ccccc3)n2)n1	D1 ag 37
O=C(Nc1ccc(Oc2cccc(C(F)(F)F)c2)nc1)c1ccco1	D1 antagonist -40.6
O=C1CC(SC2=NCCS2)C(=O)N1c1ccc(Br)cc1 (centres undefined)	D1 ag 44
O=[N+]([O-])c1cc(S(=O)(=O)N2CCOCC2)ccc1N1CCCC1	D1 antagonist -31
CC(=O)Nc1ccc(S(=O)(=O)Nc2cccn(Cc3ccc(C)cc3)c2=O)cc1	TRHR PAM 33
O=C(c1ccc(N2CCCC2=O)cc1)N1CCN(c2ccccc2Cl)CC1	D1 antagonist -48.5
CCOc1ccccc1-c1noc(CSc2nnc(-c3ccccc3)n2-c2cccc(C)c2)n1	none
Cc1cc(C)cc(NC(=O)CCCn2c(=O)c3cccn3c3ccccc32)c1	D1 antagonist -70.5
Cc1c(C(=O)Nc2ccc3nc(N4CCOCC4)sc3c2)oc2ccccc12	D1 antagonist -42.6
COc1ccc(CNC(=O)CCCN2C(=O)COc3ccc(C)cc32)cc1	none
COc1ccc(CN(C)S(=O)(=O)c2nnc(NC(=O)C(C)C)s2)cc1OC	none
Cc1nn(Cc2cccc(C(=O)NN)c2)c(C)c1Cl	none
CC(C)(C)c1ccc(Cn2c(=N)n(CC(O)c3ccco3)c3ccccc32)cc1 (centres undefined)	D1 ag 72
CCOC(=O)N1CCN(CC(O)COCc2ccccc2)CC1 (centres undefined)	none
CCC1=C(c2ccc(C)cc2)S(=O)(=O)N=C1N1CCC(C(=O)NCc2ccc(C)cc2)CC1	D1 antagonist -38.7
COc1ccc(-c2noc(N3CCC(C(=O)N4CCN(c5cccc(C)c5C)CC4)CC3)n2)cc1	none
Cc1c(C(=O)NCc2ccc(Cl)cc2)sc2nc3n(c(=O)c12)CCCC3	none
CCc1ccc(NCc2cccn2-c2nnc(N3CCCCCC3)s2)cc1	D1 antagonist -31.0
Cc1ccc(C2=NN(S(=O)(=O)c3ccccc3)C(c3ccco3)C2)cc1 (centres undefined)	none
CN(C(=O)COC(=O)C1CCN(S(=O)(=O)c2c(Cl)cccc2Cl)CC1)c1ccccc1	D1 antagonist -32
CCN1Cc2c(/C=C/c3ccccc3)nc3ccc(OC)cc3c2N(c2cccc(Cl)c2)C1	D1 antagonist -63
CCOC(=O)C1CCN(C(=O)c2ccc(N3CCCC3=O)cc2)CC1	TRHR PAM 34.2
NC(=O)c1ccc(/C=N/O)nc1	TRHR PAM 37.6
O=C(COC(=O)CCC1CCCC1)Nc1cccc(S(=O)(=O)N2CCOCC2)c1	none
O=C(CCN1CCC(c2ccc(Cl)s2)=N1)c1ccc(Cl)s1	D1 ag 40
COc1ccccc1NC(=O)CSc1n[nH]c(Cc2ccccc2)n1	none
Cc1ccc(NS(=O)(=O)c2ccc(-n3cccn3)cc2)cc1C	none
O=C(COC(=O)c1cc[n+]([O-])cc1)Nc1ccc(SC(F)F)cc1	D1 antagonist -33.8
Cc1ncc(CN2CCCC(C(=O)Nc3ccc(-c4cccc(F)c4)cc3)C2)cn1 (centres undefined)	D1 antagonist -33
O=C(c1cnc(N2CCCCC2)c2ccccc12)N1CCN(c2ccccc2F)CC1	none
O=C(c1nc2n(n1)C(c1ccc(Cl)cc1)C=C(c1ccccc1)N2)N1CCOCC1 (centres undefined)	TRHR ag 33
COc1ccc(CCCc2nnc(SCC(=O)Nc3ccc(OC)cc3)o2)cc1	none
Cc1ccc(SCc2cc(=O)[nH]c(SCC(=O)Nc3cc(Cl)ccc3Cl)n2)cc1	D1 antagonist -34.2
CC(C)OCCCNc1ncnc2c1cnn2-c1ccccc1	D1 antagonist -36.9, TRHR PAM 32.9
COc1ccccc1CCNC(=O)C(=O)NCC(c1cccnc1)N1CCN(c2ccccc2)CC1 (centres undefined)	none
Cc1nn(Cc2ccccc2)c(C)c1CCC(=O)O	D1 antagonist -83
COc1ccc(OC)c(-c2csc(NC(=O)Cc3ccccc3F)n2)c1	TRHR PAM 32
CC1CCN(S(=O)(=O)c2ccc3[nH]cc(C(=O)NCc4ccc(F)cc4)c(=O)c3c2)CC1	none
FC(F)(F)c1ccc(NC(=S)NC2CCCCC2)cc1	D1 antagonist -44
CSc1ncc(C(=O)NCc2ccc(C)cc2)c(-c2ccccc2)n1	none
O=C(c1ccccc1)c1ccc(N2CCNCC2)cc1	D1 antagonist -74.5
CN1CCN(c2ccc(NC(=O)c3cccc(OCc4ccccc4)c3)cc2)CC1	D1 antagonist -63.7
COc1ccc(S(=O)(=O)N(C)CC(=O)NCCC2=CCCCC2)cc1OC	none
COc1ccc(-c2[nH]ncc2C(=O)NCc2cccc(F)c2)cc1	TRHR PAM 37.3
CN(Cc1ccccc1)c1ccc(-c2nc(-c3ccncc3)no2)cc1[N+](=O)[O-]	none
COC(=O)c1nc(NC2=NCCCCC2)n[nH]1	D1 antagonist -36
COc1ccccc1-c1noc(-c2ccc(N3CCN(C)CC3)c([N+](=O)[O-])c2)n1	none
O=C(NCCN1CCOCC1)Nc1ccc(Cl)cc1Cl	D1 antagonist -45
Cc1cccc(OCC(=O)Nc2ccc(Cl)c(-c3nc4ncccc4o3)c2)c1C	none
O=C(Nc1cccnc1)c1ccc(F)cc1	none
CCOC(=O)c1ccc2c(c1)N(Cc1cccc(C(F)(F)F)c1)C(=O)c1ccccc1S2(=O)=O	D1 antagonist -51
COc1cccc(C(=O)N/N=C(/c2ccccc2)c2ccccn2)c1	D1 antagonist -62
CCCCN(CC)CCNC(=O)Cn1cnc2sc(C)c(S(=O)(=O)N3CCN(c4ccccc4OC)CC3)c2c1=O	none
CCCSc1ncc(Cl)c(C(=O)Nc2sc(C(C)=O)c(C)c2C(=O)OCC)n1	none
CCCCc1ccc(NC(=S)NCc2cccs2)cc1	D1 antagonist -32
